Experimental findings from PubChem BioAssay (Tox21) are described below.

Test [1] can be described thus: qHTS assay to identify aromatase inhibitors - cell viability counter screen (AID 743084).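 Further: cells stimulated with testosterone during compound exposure; nearly all actives have a fitted effect of over 55% in size.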 Background: In qHTS, concentration-response curves come from the screen itself.
Test [2] can be described thus: qHTS assay to identify small molecule that activate the aryl hydrocarbon receptor (AhR) signaling pathway - cell viability counter screen (AID 743086).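 Further: HepG2 liver cells carrying the AhR DRE luciferase reporter; series mostly up to about 70 µM; nearly all actives have a fitted effect of over 45% in size.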 In outline:
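HepG2-AhR-luc (HG2L7.5c1) cells, 4000/well, treated 24 h at 37 C with compound; viability measured as CellTiter-Fluor fluorescence after 30 min in the same wells as the luciferase read.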

Test [3] addresses Peroxisome proliferator-activated receptor gamma (Homo sapiens) (UniProt P37231). As to the kind of experiment: qHTS assay to identify small molecule antagonists of the peroxisome proliferator-activated receptor gamma (PPARg) signaling pathway (AID 743191; calls by dose curve; further: series mostly up to about 63 µM; nearly all actives have a fitted effect of over 30% in size). In outline:
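GeneBLAzer PPARg UAS-bla HEK293H cells, 5 h post-plating, exposed to compounds 17 h at 37C. LiveBLAzer B/G FRET substrate added for 1 h at room temperature; beta-lactamase reporter read by fluorescence intensity.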

Test [4] in a line: qHTS assay to identify small molecule antagonists of the peroxisome proliferator-activated receptor gamma (PPARg) signaling pathway - cell viability counter screen (AID 743194). Further: nearly all actives have a fitted effect of over 55% in size. As to conditions: Potency: co-treated with 50 nM rosiglitazone unless noted. The procedure, abridged:
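Cytotoxicity counter screen in PPARg-bla HEK293H cells, same wells as reporter assay. Compounds plus 50 nM rosiglitazone (final) for 17 h at 37 C, then viability read by CellTiter-Glo luminescence.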

Test [5] can be described thus: qHTS assay for small molecule agonists of the antioxidant response element (ARE) signaling pathway (AID 743202; active means well fitted activation curve with a large enough effect in the signal ratio in the repeat runs, not every such curve was filed as active; the % refers to the signal ratio; further: potency means the concentration at half of the fitted maximal effect). In outline: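 HepG2 ARE-bla cells; 16 h treatment at 37 C; FRET-based beta-lactamase fluorescence read after 2 h substrate incubation at room temperature.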
A short description of test [6]: qHTS assay for small molecule agonists of the antioxidant response element (ARE) signaling pathway - cell viability counter screen (AID 743203; calls by dose curve; further: nearly all actives have a fitted effect of over 55% in size; further: potency means the concentration at half of the fitted maximal effect). In outline:
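ATP content via CellTiter-Glo luminescence served as the viability measure. Cells: ARE-bla HepG2, 2,000 per well. Exposure: 16 hrs, 37C/5% CO2.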

Test [7] can be described thus: qHTS assay for small molecule activators of the heat shock response signaling pathway - cell viability counter screen (AID 743209). Further: nearly all actives have a fitted effect of over 50% in size. The procedure, abridged: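 Compounds dissolved in DMSO were added to overnight-plated HSE-bla HeLa cells and left 5 h at 37 C. Cell viability was quantified by luminescence using CellTiter-Glo.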
Test [8] is described as follows: qHTS assay to identify small molecule agonists of the peroxisome proliferator-activated receptor delta (PPARd) signaling pathway - cell viability counter screen (AID 743211). Further: nearly all actives have a fitted effect of over 55% in size. Further: potency means the concentration at half of the fitted maximal effect. In outline:
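Viability of GeneBLAzer PPARd UAS-bla HEK293H cells was assessed after 17 h compound incubation at 37C, using CellTiter-Glo reagent added after the reporter read and luminescence recorded 30 min later.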

Test [9] can be described thus: qHTS assay to identify small molecule antagonists of the peroxisome proliferator-activated receptor delta (PPARd) signaling pathway - cell viability counter screen (AID 743213). Further: nearly all actives have a fitted effect of over 50% in size. Further: potency means the concentration at half of the fitted maximal effect. The procedure, abridged:
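Luminescence from CellTiter-Glo, added after the bla read and incubated 30 min at room temperature, gives viability of HEK293H PPARd-bla cells exposed to compounds for 17 h at 37 C with 300 nM L165041.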

Test [10] can be described thus: qHTS assay to identify small molecule agonists of the farnesoid-X-receptor (FXR) signaling pathway - cell viability counter screen (AID 743218). Further: nearly all actives have a fitted effect of over 45% in size. Further: potency means the concentration at half of the fitted maximal effect. In outline:
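Quantitative HTS counter screen measuring ATP-based viability via CellTiter-Glo luminescence in HEK 293T cells carrying a UAS-driven beta-lactamase reporter, after 16 h compound exposure at 37 C.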

Test [11] can be described thus: qHTS assay to identify small molecule antagonists of the farnesoid-X-receptor (FXR) signaling pathway - cell viability counter screen (AID 743221; active means well fitted cell-killing curve with a large enough effect in the repeat runs, not every such curve was filed as active; further: nearly all actives have a fitted effect of over 50% in size). In outline:
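Quantitative HTS of the Tox21 10K library run in parallel with the beta-lactamase reporter read. HEK 293T cells carrying a UAS-driven bla reporter got compound and 50 uM CDCA (final) for 16 h; ATP-based luminescence followed.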

In test [12] the target is Aryl hydrocarbon receptor (Homo sapiens) (UniProt P35869). As to the kind of experiment: qHTS assay to identify small molecule that activate the aryl hydrocarbon receptor (AhR) signaling pathway (AID 743085).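 Further: HG2L7.5c1 human HepG2 liver cells with stably integrated DRE-driven firefly reporter; series mostly up to about 70 µM; nearly all actives have a fitted effect of over 15% in size.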 In outline:
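Steps: seed HepG2-AhR-luc cells; allow 5 h at 37C; pin-transfer test compound or vehicle; incubate 24 h at 37C; add viability dye (30 min, 37C) and read fluorescence; add luciferase substrate (30 min, RT) and read luminescence.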

A short description of test [13]: qHTS assay for small molecule activators of the heat shock response signaling pathway (AID 743210; active means well fitted activation curve with a large enough effect in the signal ratio in the repeat runs, with a control signal flat, not every such curve was filed as active; the % refers to the signal ratio; further: potency means the concentration at half of the fitted maximal effect;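 on activation: HeLa cells with beta-lactamase reporter driven by heat shock elements; series mostly up to about 63 µM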). The procedure, abridged: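 Following overnight attachment, HSE-bla HeLa cells received test compounds for 5 h at 37 C; beta-lactamase activity was then detected via FRET substrate fluorescence.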
Test [14] deals with Peroxisome proliferator-activated receptor delta (Homo sapiens) (UniProt Q03181). As to the kind of experiment: qHTS assay to identify small molecule agonists of the peroxisome proliferator-activated receptor delta (PPARd) signaling pathway (AID 743212; calls by dose curve; further: potency means the concentration at half of the fitted maximal effect). The procedure, abridged:
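Tox21 library screened in GeneBLAzer PPARd UAS-bla HEK293H cells. After compound treatment at 37 C, a FRET-based beta-lactamase substrate was applied for 2 h and fluorescence recorded.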

The target is the same in test [15]. In words: qHTS assay to identify small molecule antagonists of the peroxisome proliferator-activated receptor delta (PPARd) signaling pathway (AID 743215; active means well fitted inhibition curve with a large enough effect in the signal ratio in the repeat runs, not every such curve was filed as active; the % refers to the signal ratio;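 further: cells stimulated with agonist L165041 at 300 nM final during compound exposure; series mostly up to about 62 µM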). In outline:
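Here, a reporter line (HEK293H, beta-lactamase under a UAS) measures PPARd signaling. Compounds are tested against agonist L165041 at 300 nM final concentration over 17 h at 37 C, with fluorescence read after substrate.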

Test [16] concerns the target Vitamin D3 receptor (Homo sapiens) (UniProt P11473). As to the kind of experiment: qHTS assay to identify small molecule agonists of the vitamin D receptor (VDR) signaling pathway (AID 743222; calls by dose curve). In outline:
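Tox21 cell reporter format: VDR-bla line, 16 h compound exposure in 5% CO2 at 37C, then fluorescence intensity after 2 h with LiveBLAzer B/G FRET substrate.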

The target is the same in test [17]. As to the kind of experiment: qHTS assay to identify small molecule antagonists of the vitamin D receptor (VDR) signaling pathway (AID 743223; active means well fitted inhibition curve with a large enough effect in the signal ratio in the repeat runs, not every such curve was filed as active; the % refers to the signal ratio). In outline:
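Fluorescence from LiveBLAzer B/G FRET substrate, read after 2 h at room temperature, reflects beta-lactamase reporter activity in VDR-bla cells treated 16 h at 37C with compounds and agonist 1alpha,25-dihydroxyvitamin D3 (3 nM final).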

Test [18] concerns the target Bile acid receptor (Homo sapiens) (UniProt Q96RI1). In words: qHTS assay to identify small molecule agonists of the farnesoid-X-receptor (FXR) signaling pathway (AID 743220; active means well fitted activation curve with a large enough effect in the signal ratio in the repeat runs, not every such curve was filed as active; the % refers to the signal ratio; further: potency means the concentration at half of the fitted maximal effect). The procedure, abridged:
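FXR-UAS-bla HEK 293T cells carrying a UAS-driven beta-lactamase reporter were plated for 5 h at 37C/5% CO2, then exposed to DMSO-dissolved Tox21 10K compounds for 16 h at 37C. A LiveBLAzer B/G FRET substrate was loaded for 2 h at room temperature before fluorescence reading.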

The target is the same in test [19]. In words: qHTS assay to identify small molecule antagonists of the farnesoid-X-receptor (FXR) signaling pathway (AID 743217; active means well fitted inhibition curve with a large enough effect in the signal ratio in the repeat runs, not every such curve was filed as active; the % refers to the signal ratio). The procedure, abridged: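 Test compounds are pin-transferred onto FXR-bla HEK 293T cells, then chenodeoxycholic acid is added at 50 uM final. After 16 h at 37 °C, LiveBLAzer B/G substrate is applied for 2 h at room temperature and fluorescence read.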

Test [20] has as its target Peroxisome proliferator-activated receptor gamma (Homo sapiens) (UniProt P37231). As to the kind of experiment: qHTS assay to identify small molecule agonists of the peroxisome proliferator-activated receptor gamma (PPARg) signaling pathway (AID 743094; active means well fitted activation curve with a large enough effect in the signal ratio in the repeat runs, not every such curve was filed as active; the % refers to the signal ratio). In outline:
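Agonism was assessed in a beta-lactamase reporter system, HEK293H cells with a stably integrated UAS-bla construct under PPARg control; the 17 h treatment at 37C preceded a 1 h room-temperature FRET substrate read.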

The structures appear in SMILES notation. Values joined by “and” are separate entries in the source; they are usually repeats but may differ in a detail not shown here. Identical values can stand only once. Records with an inconclusive call do not appear. The source holds several records for some structures; these can differ, active in one and inactive in another. Active and inactive are the calls of the source. Unless noted, the call rests on the fitted dose curve; in most records, active means well fitted curve in the direction sought with a large enough effect in the repeat runs; inconclusive means weak or mixed curves; inactive means no such curve, though single readings can be large; an effect the other way counts as inactive or inconclusive.

Sequence of Peroxisome proliferator-activated receptor gamma (Homo sapiens) (P37231 whole entry, looked up): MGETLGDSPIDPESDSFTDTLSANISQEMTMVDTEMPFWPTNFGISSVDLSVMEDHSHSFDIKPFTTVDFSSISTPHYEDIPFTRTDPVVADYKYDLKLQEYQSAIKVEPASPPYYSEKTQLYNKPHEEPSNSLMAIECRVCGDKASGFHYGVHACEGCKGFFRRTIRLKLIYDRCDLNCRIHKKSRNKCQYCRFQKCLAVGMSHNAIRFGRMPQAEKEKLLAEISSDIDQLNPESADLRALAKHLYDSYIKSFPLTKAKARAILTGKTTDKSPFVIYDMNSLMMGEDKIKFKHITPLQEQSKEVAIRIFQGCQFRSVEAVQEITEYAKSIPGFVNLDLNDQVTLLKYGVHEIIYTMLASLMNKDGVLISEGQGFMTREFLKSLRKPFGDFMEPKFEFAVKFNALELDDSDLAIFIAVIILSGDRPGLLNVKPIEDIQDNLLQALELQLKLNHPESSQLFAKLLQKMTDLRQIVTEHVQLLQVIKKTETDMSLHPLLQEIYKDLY
Sequence of Vitamin D3 receptor (Homo sapiens) (P11473 whole entry, looked up): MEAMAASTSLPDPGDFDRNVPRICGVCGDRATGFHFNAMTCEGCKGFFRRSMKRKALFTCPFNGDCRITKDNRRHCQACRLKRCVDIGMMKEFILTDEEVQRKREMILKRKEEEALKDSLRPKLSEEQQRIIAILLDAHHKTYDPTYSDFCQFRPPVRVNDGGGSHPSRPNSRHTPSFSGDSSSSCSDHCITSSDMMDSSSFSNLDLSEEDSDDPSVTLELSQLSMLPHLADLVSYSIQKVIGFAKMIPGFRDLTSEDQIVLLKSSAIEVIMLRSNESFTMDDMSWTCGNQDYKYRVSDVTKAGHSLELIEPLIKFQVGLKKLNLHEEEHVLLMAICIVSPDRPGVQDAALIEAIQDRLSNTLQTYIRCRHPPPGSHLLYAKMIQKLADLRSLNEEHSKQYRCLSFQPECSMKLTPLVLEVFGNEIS
Sequence of Aryl hydrocarbon receptor (Homo sapiens) (P35869 whole entry, looked up): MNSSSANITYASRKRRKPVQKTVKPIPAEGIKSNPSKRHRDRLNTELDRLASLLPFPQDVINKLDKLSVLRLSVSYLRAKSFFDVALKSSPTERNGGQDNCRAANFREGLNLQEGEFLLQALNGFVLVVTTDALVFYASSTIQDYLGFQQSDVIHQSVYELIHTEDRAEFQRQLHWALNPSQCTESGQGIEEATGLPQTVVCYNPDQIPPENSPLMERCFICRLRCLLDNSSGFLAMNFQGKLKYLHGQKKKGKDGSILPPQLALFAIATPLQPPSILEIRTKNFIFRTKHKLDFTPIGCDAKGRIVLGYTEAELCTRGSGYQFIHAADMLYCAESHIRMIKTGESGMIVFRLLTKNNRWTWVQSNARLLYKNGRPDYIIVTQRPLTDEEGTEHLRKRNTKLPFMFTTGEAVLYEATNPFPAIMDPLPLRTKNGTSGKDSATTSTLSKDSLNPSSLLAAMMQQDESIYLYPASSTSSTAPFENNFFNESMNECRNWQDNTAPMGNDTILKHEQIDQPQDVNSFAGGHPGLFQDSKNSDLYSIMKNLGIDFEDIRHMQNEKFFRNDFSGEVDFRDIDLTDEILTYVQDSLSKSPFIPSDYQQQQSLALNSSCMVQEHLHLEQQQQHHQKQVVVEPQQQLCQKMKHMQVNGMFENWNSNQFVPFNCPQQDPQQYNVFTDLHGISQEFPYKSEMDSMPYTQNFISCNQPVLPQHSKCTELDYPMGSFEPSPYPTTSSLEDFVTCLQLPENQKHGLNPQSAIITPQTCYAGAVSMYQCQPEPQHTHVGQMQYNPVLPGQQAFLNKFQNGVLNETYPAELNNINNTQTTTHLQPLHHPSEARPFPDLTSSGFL
Sequence of Peroxisome proliferator-activated receptor delta (Homo sapiens) (Q03181 whole entry, looked up): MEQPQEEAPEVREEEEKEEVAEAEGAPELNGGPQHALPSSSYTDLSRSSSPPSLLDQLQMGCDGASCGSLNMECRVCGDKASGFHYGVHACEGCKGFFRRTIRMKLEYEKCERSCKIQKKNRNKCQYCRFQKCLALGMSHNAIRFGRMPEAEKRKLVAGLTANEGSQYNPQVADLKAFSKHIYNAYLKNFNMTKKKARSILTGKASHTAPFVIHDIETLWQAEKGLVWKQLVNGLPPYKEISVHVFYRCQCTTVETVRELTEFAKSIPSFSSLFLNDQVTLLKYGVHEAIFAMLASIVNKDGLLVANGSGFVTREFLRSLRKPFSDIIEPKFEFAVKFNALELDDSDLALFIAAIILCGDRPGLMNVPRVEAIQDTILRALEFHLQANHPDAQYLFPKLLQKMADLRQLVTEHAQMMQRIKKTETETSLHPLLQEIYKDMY
Sequence of Bile acid receptor (Homo sapiens) (Q96RI1 whole entry, looked up): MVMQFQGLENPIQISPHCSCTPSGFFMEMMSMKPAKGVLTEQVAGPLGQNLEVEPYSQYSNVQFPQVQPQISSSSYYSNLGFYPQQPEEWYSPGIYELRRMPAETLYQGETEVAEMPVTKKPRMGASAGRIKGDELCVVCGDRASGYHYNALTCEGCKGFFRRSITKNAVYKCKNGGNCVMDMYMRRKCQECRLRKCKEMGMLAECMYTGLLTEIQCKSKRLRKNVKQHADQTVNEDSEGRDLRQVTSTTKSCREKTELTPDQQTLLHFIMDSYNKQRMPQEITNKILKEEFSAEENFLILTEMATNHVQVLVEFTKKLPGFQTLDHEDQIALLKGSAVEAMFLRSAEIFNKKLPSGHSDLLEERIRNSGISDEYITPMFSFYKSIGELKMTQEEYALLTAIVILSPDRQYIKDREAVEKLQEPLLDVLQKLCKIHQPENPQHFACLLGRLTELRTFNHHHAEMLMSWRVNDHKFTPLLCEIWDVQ

As for `CC[N+](CC)(CC(=O)Nc1c(C)cccc1C)Cc1ccccc1`, the Potency result in test [1], in test [2], in test [3], in test [4], in [5] and in test [6] was “inactive” throughout. Besides, the Potency entry in test [7], in test [8], in [9], in test [10] and in [11] was “inactive” in each case.

For the compound `CC(=O)OC[C@H]1O[C@@](COC(C)=O)(O[C@H]2O[C@H](COC(C)=O)[C@@H](OC(C)=O)[C@H](OC(C)=O)[C@H]2OC(C)=O)[C@@H](OC(C)=O)[C@@H]1OC(C)=O`, the Potency result in test [1], in [12], in [2], in test [4], in test [5] and in test [6] was “inactive” throughout. In addition, the Potency result in test [7], in [13], in [8], in [14], in [9] and in test [15] was “inactive” throughout. Besides, the Potency entry in [10], in test [11] and in [17] was “inactive” each time. In addition, the compound was called inactive in [16].

Regarding `Nc1nc(N)c2nc(-c3ccccc3)c(N)nc2n1`, the Potency entry in test [2], in [4], in [7], in test [8], in [9] and in [10] was “inactive” throughout. In addition, the Potency entry in [11] was “inactive”. Moreover, the Potency in [5] is 31 µM (active) and 30.6 µM (active) and 23.7 µM (active); in [6] it was 27.6 µM (active) and 17.2 µM (active); in [13], 37.1 µM (active) and 29.7 µM (active) and 26.6 µM (active); in test [14], 24.5 µM (active) and 23.7 µM (active); in test [18], 49.5 µM (active) and 21.1 µM (active).

For the compound `C=CC(=O)NCOCCCC`, the Potency entry in test [1], in test [12], in test [2], in test [4], in [6] and in test [13] was “inactive” each time. Moreover, the Potency entry in test [8], in test [14], in test [9], in test [15], in test [10] and in test [11] was “inactive” in each case. Besides, in test [17], the Potency entry was “inactive”. Besides, the compound was classed as inactive in test [16].

As for `C=C(C)CC(C)(C)C`, the Potency entry in test [2], in test [4], in [5], in test [6], in test [13] and in test [8] was “inactive” throughout. Further, the Potency result in [9], in test [19], in [10], in test [18], in test [11] and in [17] was “inactive” in each case. The compound was called inactive in test [16].

`N[C@@H](Cc1cc(I)c(Oc2ccc(O)c(I)c2)c(I)c1)C(=O)O`: the Potency entry in test [1], in test [2], in [20], in [4], in [6] and in [13] was “inactive” each time. Moreover, the Potency result in test [8], in test [14], in test [9], in test [15], in test [10] and in test [11] was “inactive” in each case. In addition, the Potency result in test [17] is “inactive”. Moreover, the Potency result in [5] is “inactive and 12.7 µM (active)”. In addition, the compound was classed as inactive in test [16].

As for `CC/C(C)=N/O`, the Potency result in [2], in test [4], in test [5], in test [6], in [7] and in test [13] was “inactive” throughout. Also, the Potency entry in test [8], in test [9], in test [10] and in [17] was “inactive” throughout. Further, in test [16], the compound was classed as inactive.

For `CC(CN1c2ccccc2Sc2ccccc21)N(C)C` (stereo not drawn), the Potency result in test [1], in test [12], in [2], in [5], in [7] and in test [13] was “inactive” throughout. For the same compound, the Potency is 68.6 µM (active) and inactive in test [6]; 49.5 µM (active) and 21.9 µM (active) in test [8]; 49.5 µM (active) and 24.5 µM (active) in test [9]; 49.5 µM (active) and 27.5 µM (active) in test [10].

As to `CCOC(=O)CC(=O)OCC`, the Potency result in test [2], in test [4], in [5], in test [6], in [7] and in test [13] was “inactive” each time. Moreover, the Potency entry in test [8], in test [14], in test [9], in test [15], in test [19] and in [10] was “inactive” in each case. In addition, the Potency entry in [18], in test [11] and in [17] was “inactive” throughout. Further, the compound was classed as inactive in test [16].
